Here are results for 24 compounds from PubChem BioAssay (NCATS).

Records with an inconclusive call do not appear. Active and inactive are the calls of the source. Calls come from the whole dose curve; as a rule, active = well fitted curve in the direction sought with a large enough effect; inconclusive = small, poorly fitted or top-dose-only effect, or another doubt; inactive = no such curve, though single readings can be large; an effect the other way counts as inactive or inconclusive.

For assay [1], the target named is Tyrosyl-DNA phosphodiesterase 1 (Homo sapiens) (UniProt Q9NUW8). In words: Confirmation Assay for Inhibitors of Tyrosyl-DNA Phosphodiesterase (TDP1) (AID 489007). Note: nearly all actives have a fitted effect of over 40% in size. The settings on record: recombinant human TDP1 enzymatic activity, dose-response. The gist of the method:
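Recombinant human Tdp1 (1 nM final), expressed in E. coli, preincubated 15 min with compound. Then 15 nM 5'-biotin/3'-phosphotyrosine-FITC DNA substrate added for 5 min at room temperature. AlphaScreen beads (10 ug/ml) added for 10 min; cleavage gives signal loss.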

Assay [2] is described as follows: S16 Schwann cell PMP22 intronic element firefly luciferase assay (AID 624032). Note: nearly all actives have a fitted effect of over 30% in size. The settings on record: S16 rat Schwann cells, PMP22 element FLuc, 24 h; series mostly up to 57.5 µM. The gist of the method: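 Rat S16 Schwann cells stably carrying firefly luciferase driven by a PMP22 intronic element, in 10% FBS, treated 24 h at 37 C. ONE-Glo luminescence normalized to PTC124 control and DMSO (0%); curves classed by r2, magnitude and activity.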

The test system of another assay is 7G8. In words: qHTS profiling for inhibitors of Plasmodium falciparum proliferation (AID 504749). Note: nearly all actives have a fitted effect of over 60% in size. The conditions noted are these: P. falciparum in erythrocytes, SYBR Green DNA, 72 h; series mostly up to 28.7 µM. The procedure, abridged:
(§1)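 P. falciparum-infected erythrocytes (0.3% parasitemia, 2.5% hematocrit) incubated with compound 72 h at 37 C, 5% CO2. Parasite DNA detected by SYBR Green after lysis, overnight at room temperature; normalised to 0.29 uM artemisinin and DMSO.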

The subject of the next assay is DIV17. Described as above. The settings on record: P. falciparum in erythrocytes, SYBR Green DNA, 72 h; series mostly up to 28.7 µM. The procedure, abridged:
as §1

In another assay the test system is TAB109. Described as above. The conditions noted are these: P. falciparum in erythrocytes, SYBR Green DNA, 72 h; series mostly up to 28.7 µM. The procedure, abridged: as §1
The next assay concerns W2. Described as above. The settings on record: P. falciparum in erythrocytes, SYBR Green DNA, 72 h; series mostly up to 28.7 µM. The gist of the method:
as §1
Potency is the fitted concentration of half-maximal effect.

Chain of Tyrosyl-DNA phosphodiesterase 1 (Homo sapiens) (Q9NUW8 whole entry, looked up): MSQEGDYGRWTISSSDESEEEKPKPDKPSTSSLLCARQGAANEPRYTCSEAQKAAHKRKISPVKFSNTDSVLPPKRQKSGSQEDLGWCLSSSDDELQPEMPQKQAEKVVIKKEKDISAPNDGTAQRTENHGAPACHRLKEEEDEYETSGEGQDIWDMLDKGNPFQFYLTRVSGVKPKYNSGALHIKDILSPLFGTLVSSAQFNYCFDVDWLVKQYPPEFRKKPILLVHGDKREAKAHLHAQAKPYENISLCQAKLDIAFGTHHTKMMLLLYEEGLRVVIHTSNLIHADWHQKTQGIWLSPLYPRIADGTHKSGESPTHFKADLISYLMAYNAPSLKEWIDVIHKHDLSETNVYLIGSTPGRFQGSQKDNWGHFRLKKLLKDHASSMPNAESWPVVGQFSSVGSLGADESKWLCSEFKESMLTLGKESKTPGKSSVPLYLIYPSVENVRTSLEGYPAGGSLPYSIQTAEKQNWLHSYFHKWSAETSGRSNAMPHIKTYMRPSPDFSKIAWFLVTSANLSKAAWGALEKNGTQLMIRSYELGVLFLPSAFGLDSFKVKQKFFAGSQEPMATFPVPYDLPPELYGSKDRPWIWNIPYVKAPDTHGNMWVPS

As for `CN(C)c1ccc(/C=C2/C(=O)NC(=O)N(Cc3ccco3)C2=O)cc1`, in assay [1], the Potency is 100 µM (active).
As for `OC[C@@H](O)[C@H]1O[C@@H]2OC(C(Cl)(Cl)Cl)O[C@H]2[C@H]1O` (stereo partly specified), the Potency result (in assay [2]; with 7G8; with DIV17; in the assay on TAB109; in the assay with W2) was “inactive” in each case.
Turning to `C[C@]12C=CC(=O)C=C1CC[C@@H]1C2CC[C@]2(C)OC(=O)CCC12` (stereo partly specified), the Potency result (in assay [2]; in the assay with 7G8; in the assay on DIV17; in the assay on TAB109; in the assay with W2) was “inactive” throughout.
As to `C[C@@H]1CC[C@H]2[C@@H](C)C(=O)O[C@@H]3OC4(C)CC[C@@H]1C32OO4` (stereo partly specified), the Potency in the assay on 7G8 was 0.0016 µM (active); in the assay with DIV17 it was 0.0095 µM (active); with TAB109 it was 0.0045 µM (active); in the assay with W2 it was 0.003 µM (active).
`Oc1cc(O)c2c(c1)OC(c1cc(O)c(O)c(O)c1)C(O)C2` (stereo unspecified): in assay [1], the Potency is 5.01 µM (active).
For the compound `CCCCCc1cc(O)c2c(c1)OC(C)(C)C1CC=C(C)CC21` (stereo unspecified), the Potency in the assay with 7G8 is 0.708 µM (active); in the assay with DIV17, 1.51 µM (active); in the assay with TAB109 it was 3.16 µM (active); in the assay with W2, 1.51 µM (active).
Regarding `CC1(C)[C@@H](C=C(Cl)Cl)[C@@H]1C(=O)OCc1c(F)c(F)cc(F)c1F`, the Potency entry with 7G8 and in the assay on DIV17 was “inactive” in each case.
On to `O=c1c2ccccc2nc(/C=C/c2cccnc2)n1Cc1ccccc1`, for which the Potency in assay [1] was 14.1 µM (active).
Still for that read-out and setting: next, `CC(=O)Nc1ccc(N=Cc2c(O)n(Cc3ccco3)c(=O)[nH]c2=O)cc1`: 22.4 µM (active).
Regarding `C[C@H](N)Cc1ccccc1`, the Potency result (in assay [2]; in the assay with 7G8; with TAB109; with W2) was “inactive” each time.
Turning to `Cc1cc(C)cc(C(=O)OC2CC3CCC(C2)N3C)c1` (stereo unspecified), the Potency in the assay on 7G8 is 8.91 µM (active). The Potency entry in the assay on TAB109 is “inactive”.
In the case of `CCOC(=O)CCCc1cc[c]([Sb](=[O])([OH])[OH])cc1`, in assay [1], the Potency was 0.794 µM (active).
As to `CCOC(=O)/C=C(C)/C=C/CC(C)CCCC(C)C` (stereo unspecified), the Potency entry (in assay [2]; in the assay on 7G8; with DIV17; with TAB109; in the assay with W2) was “inactive” throughout.
Regarding `CCOc1ccc2nc(N=Nc3c(O)[nH]c(=O)[nH]c3=O)sc2c1`, in assay [1], the Potency was 100 µM (active).
On to `[S]=[Sb][S][Sb]=[S]`, for which the Potency result (in assay [2]; in the assay on 7G8; with DIV17; with TAB109; in the assay on W2) was “inactive” throughout.
As to `CCCCCC(O)C1C(=O)OC(C)C(O)\C=C/C=C\C=C/C=C\C=C(\C)C(O)C(O)C(O)CC(O)CC(O)CC(O)CC(O)CC1O` (stereo unspecified), the Potency entry (in assay [2]; in the assay with 7G8; in the assay on DIV17; in the assay on TAB109; in the assay with W2) was “inactive” throughout.
In the case of `Nc1nc(/C(=C/CC(=O)O)C(=O)NC2C(=O)N3C(C(=O)O)=CCSC23)cs1` (stereo unspecified), the Potency in assay [1] is 12.6 µM (active).
Consider `O=C1NC(=O)N(c2ccc3c(c2)OCO3)C(=O)/C1=C\c1ccc(-c2ccccc2C(=O)O)o1`, for which, in assay [1], the Potency was 3.16 µM (active).
As for `CCCCCCC(=O)O[C@H]1CC[C@H]2[C@@H]3CCC4CC(=O)C=C(C)[C@]4(C)[C@H]3CC[C@]12C` (stereo partly specified), the figures for the Potency (in assay [2]; in the assay on 7G8; in the assay with W2) were 11.4 µM (active), 8.91 µM (active) and 7.57 µM (active), respectively. Besides, the Potency entry in the assay with TAB109 is “inactive”.
As to `CN1C2CCC1C(C(=O)O)C(OC(=O)c1ccccc1)C2` (stereo unspecified), the Potency entry (in assay [2]; in the assay with 7G8; with DIV17; in the assay with TAB109; with W2) was “inactive” in each case.
Take `COc1ccc2c3c1O[C@H]1[C@@H](O)C=C[C@H]4C(C2)NCCC341` (stereo partly specified): the Potency entry (in assay [2]; in the assay with 7G8; in the assay on DIV17; with TAB109; with W2) was “inactive” throughout.
As to `CCCN1CCCC2Cc3nc(N)ncc3CC21` (stereo unspecified), the Potency result (in assay [2]; with 7G8; in the assay on DIV17; with TAB109; in the assay on W2) was “inactive” each time.
On to `CC1(C)S[C@@H]2[C@H](N)C(=O)N2C1C(=O)O` (stereo partly specified), for which the Potency entry (in assay [2]; in the assay on 7G8; in the assay on DIV17; with TAB109; with W2) was “inactive” in each case.
`Cc1ccc2c(c1)[C@@H]1CN(C)CC[C@H]1N2`: the Potency result with 7G8, in the assay with DIV17 and in the assay with TAB109 was “inactive” in each case.
